We go through 14 compounds from PubChem BioAssay (EPA / NIEHS).

Assay [1] addresses Retinoic acid receptor RXR-alpha (Homo sapiens) (UniProt P19793). Description: ATG_RXRa_TRANS: Attagene TRANS-FACTORIAL HepG2 Assay for human Retinoid X Receptor alpha (RXRa) (AID 2283012; active = hit-call score of the fitted dose curve at least 0.9, where 1 is the maximum). Put shortly:
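Cells (HepG2) carried transiently transfected GAL4-responsive reporter units. Following a 24 h chemical incubation, reporter mRNA induction was read via RT-PCR fragment analysis; DMSO served as negative control and baseline.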

Assay [2] addresses human Retinoid X Receptor beta (RXRb), RXRB (gene 6257) (UniProt P28702). Description: ATG_RXRb_TRANS: Attagene TRANS-FACTORIAL HepG2 Assay for human Retinoid X Receptor beta (RXRb) (AID 2283013; active = hit-call score of the fitted dose curve at least 0.9, where 1 is the maximum). The gist of the method:
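Multiplexed TRANS reporter assay in HepG2; 24 h dosing; reporter mRNA by RT-PCR/CE fluorescence; gain-of-signal relative to DMSO.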

Read-out in assay [3]: E-selectin (Homo sapiens) (UniProt P16581)
Description: BSK_3C_Eselectin: BioMAP Diversity Plus: 3C Assay for Eselectin Biomarker Activity (AID 2283015).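 For outcome: cell surface E-selectin protein quantified by ELISA 24 h after dosing.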 The note with it: primary human endothelial cells (HUVEC); actives raise or lower the signal. Put shortly: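 ELISA read-out of E-selectin on endothelial monolayers after 24 h chemical treatment. Human umbilical vein primary cells served as the system, with DMSO defining baseline activity for bidirectional fitting.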

Read-out in assay [4]: Interleukin-1 alpha (IL1a), IL1A (gene 3552)
Description: BSK_BE3C_IL1a: BioMAP Diversity Plus: BE3C Assay for Interleukin-1 alpha (IL1a) Biomarker Activity (AID 2283016). The note with it: primary human bronchial epithelial cells; actives raise or lower the signal. The gist of the method:
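Cultures of primary human bronchial epithelial cells receive test chemical. After 24 h, IL-1a is quantified by ELISA, while parallel wells are fixed in TCA and SRB-stained for total protein. Changes in either direction are fitted relative to DMSO.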

Read-out in assay [5]: Monocyte Chemoattractant Protein-1 (MCP1), CCL2 (gene 6347)
Description: BSK_4H_MCP1: BioMAP Diversity Plus: 4H Assay for Monocyte Chemoattractant Protein-1 (MCP1) Biomarker Activity (AID 2283018). The note with it: primary human endothelial cells (HUVEC); actives raise or lower the signal. Put shortly: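 Readout: MCP-1 ELISA on compound-treated HUVEC, sampled 24 h post-dosing. Baseline and negative control DMSO; bidirectional fit. Overt toxicity checked alongside by sulforhodamine B protein staining at time of biomarker measurement.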

Read-out in assay [6]: Human Leukocyte Antigen - DR isotype (HLADR), HLA-DRA (gene 3122)
As to the kind of experiment: BSK_3C_HLADR: BioMAP Diversity Plus: 3C Assay for Human Leukocyte Antigen - DR isotype (HLADR) Biomarker Activity (AID 2283019). Particulars: primary human endothelial cells (HUVEC); actives raise or lower the signal. The gist of the method: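 ELISA readout of surface HLA-DR on human umbilical vein endothelium, taken 24 h after chemical treatment. Gain- and loss-of-signal were both fitted relative to DMSO.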

Read-out in assay [7]: Interleukin-8 (IL8), CXCL8 (gene 3576)
As to the kind of experiment: BSK_3C_IL8: BioMAP Diversity Plus: 3C Assay for Interleukin-8 (IL8) Biomarker Activity (AID 2283020). Particulars: primary human endothelial cells (HUVEC); actives raise or lower the signal. Put shortly:
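Human vascular endothelial cells (umbilical vein) in the 3C system; IL-8 level detected by ELISA at 24 h post-dose, with DMSO as baseline.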

Read-out in assay [8]: Monokine induced gamma interferon (MIG), CXCL9 (gene 4283)
As to the kind of experiment: BSK_3C_MIG: BioMAP Diversity Plus: 3C Assay for Monokine induced gamma interferon (MIG) Biomarker Activity (AID 2283021).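 For AC50: MIG protein level measured by immunoassay in the treated endothelial cultures.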 The note with it: primary human endothelial cells (HUVEC); actives raise or lower the signal. The gist of the method: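 After 24 h of treatment, human umbilical vein endothelial cultures (3C system) had their MIG biomarker level determined by ELISA, with DMSO serving as negative control.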

Assay [9] concerns the target human Vitamin D Receptor (VDR), VDR (gene 7421) (UniProt P11473). As to the kind of experiment: ATG_VDR_TRANS: Attagene TRANS-FACTORIAL HepG2 Assay for human Vitamin D Receptor (VDR) (AID 2283022; active = hit-call score of the fitted dose curve at least 0.9, where 1 is the maximum). The gist of the method: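 Steps: transfect HepG2 with GAL4-UAS-driven reporter constructs; dose compounds 24 h; isolate RNA, reverse-transcribe, PCR-amplify with 6-FAM-labelled primer extension and HpaI digestion; quantify fragments by capillary electrophoresis relative to DMSO.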

The nature of assay [10]: BSK_3C_SRB: Viability Assessment in the BioMAP Diversity Plus: 3C Assay (AID 2283023).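 Note: fitted both ways against DMSO so a hit may be signal rise or drop.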 Particulars: primary human endothelial cells (HUVEC). The gist of the method: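 Absorbance at 560 nm of sulforhodamine B-stained (0.1%) total protein served as a cytotoxicity readout in human umbilical vein endothelial cells, 24 h after chemical treatment. Signal was fitted bidirectionally relative to DMSO.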

Read-out in assay [11]: Matrix Metallopeptidase 1 (MMP1), MMP1 (gene 4312)
As to the kind of experiment: BSK_BE3C_MMP1: BioMAP Diversity Plus: BE3C Assay for Matrix Metallopeptidase 1 (MMP1) Biomarker Activity (AID 2283024). Particulars: primary human bronchial epithelial cells; actives raise or lower the signal. The gist of the method: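 Dose cells, wait 24 h, run MMP1 ELISA; cells are human bronchial epithelial primaries. Both increases and decreases relative to DMSO counted.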

The nature of assay [12]: BSK_3C_Vis: BioMAP Diversity Plus: 3C Assay for Morphology Visualization (AID 2283025).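 For AC50: light microscopy image of cell morphology used as background control.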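 Note: fitted both ways so gain or loss versus DMSO counts.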 Particulars: primary human endothelial cells (HUVEC). The gist of the method:
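Endothelial cells from human umbilical vein were treated with test chemicals for 24 h and inspected by light microscopy for changes in cell conformation.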

Assay [13] in a line: BSK_4H_SRB: Viability Assessment in the BioMAP Diversity Plus: 4H Assay (AID 2283027).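 For AC50: curves fitted both ways versus DMSO so AC50 may be loss or gain.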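 Note: cells exposed to compound for 24 h before staining.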 Particulars: primary human endothelial cells (HUVEC). The gist of the method: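 Human umbilical vein endothelial cells, 24 h after chemical dosing; total protein measured by 0.1% sulforhodamine B staining after 10% TCA fixation, read at 560 nm. Bidirectional fitting against DMSO.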
Assay [14] can be described thus: BSK_BE3C_SRB: Viability Assessment in the BioMAP Diversity Plus: BE3C Assay (AID 2283028).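 For AC50: fitted both ways so AC50 may mark signal gain or loss versus DMSO.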 The note with it: primary human bronchial epithelial cells. The gist of the method: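 Cells (human bronchial epithelial, primary) are treated with chemicals, and after 24 h the parallel cultures are fixed in 10% TCA. These are then stained with 0.1% SRB and read at 560 nm. Gain or loss of signal is fitted relative to DMSO.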

Read-out in assay [15]: Thrombomodulin, THBD (gene 7056)
Description: BSK_3C_Thrombomodulin: BioMAP Diversity Plus: 3C Assay for Thrombomodulin Biomarker Activity (AID 2283029). The note with it: primary human endothelial cells (HUVEC); actives raise or lower the signal. The gist of the method: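 Thrombomodulin ELISA, human primary HUVEC, 24 h post-dose; data fitted in both directions relative to DMSO.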

Read-out in assay [16]: Pselectin, SELP (gene 6403)
As to the kind of experiment: BSK_4H_Pselectin: BioMAP Diversity Plus: 4H Assay for Pselectin Biomarker Activity (AID 2283026). Particulars: primary human endothelial cells (HUVEC); actives raise or lower the signal. The gist of the method:
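Human vascular endothelium from umbilical vein; P-selectin measured by ELISA at 24 h post-dose, with cytotoxicity checked by sulforhodamine B total-protein staining in parallel cultures (0.1% SRB after 10% TCA fixation, read at 560 nm).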

Assay [17] has as its target human Thyroid Receptor alpha (THRa1), THRA (gene 7067) (UniProt P10827). As to the kind of experiment: ATG_THRa1_TRANS: Attagene TRANS-FACTORIAL HepG2 Assay for human Thyroid Receptor alpha (THRa1) (AID 2283014; active = hit-call score of the fitted dose curve at least 0.9, where 1 is the maximum). Put shortly: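 Reporter transcript induction, read by capillary electrophoresis of 6-FAM-labelled RT-PCR products, reflects activity of a transfected THRa1-Gal4 fusion in HepG2 liver cells. Cells were dosed for 24 h; activity was fitted in the positive direction against DMSO.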

Read-out in assay [18]: Monocyte Chemoattractant Protein-1 (MCP1), CCL2 (gene 6347)
Description: BSK_3C_MCP1: BioMAP Diversity Plus: 3C Assay for Monocyte Chemoattractant Protein-1 (MCP1) Biomarker Activity (AID 2283017). The note with it: primary human endothelial cells (HUVEC); actives raise or lower the signal. The gist of the method:
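ELISA read-out of MCP-1 from human umbilical vein endothelial cell cultures harvested 24 h post-dosing. Gain or loss of signal was fitted relative to DMSO.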

Molecules are shown by their SMILES. Results filed as inconclusive are left out. Where a structure was tested more than once in an assay, its records may differ in their call. Calls of active or inactive are those of the source. Rule for the calls, unless noted: active = hit-call score of the fitted dose curve at least 0.9, where 1 is the maximum; inactive = score below 0.9.

human Thyroid Receptor alpha (THRa1), THRA (gene 7067), sequence (P10827 whole entry, looked up, the tested form may be a part): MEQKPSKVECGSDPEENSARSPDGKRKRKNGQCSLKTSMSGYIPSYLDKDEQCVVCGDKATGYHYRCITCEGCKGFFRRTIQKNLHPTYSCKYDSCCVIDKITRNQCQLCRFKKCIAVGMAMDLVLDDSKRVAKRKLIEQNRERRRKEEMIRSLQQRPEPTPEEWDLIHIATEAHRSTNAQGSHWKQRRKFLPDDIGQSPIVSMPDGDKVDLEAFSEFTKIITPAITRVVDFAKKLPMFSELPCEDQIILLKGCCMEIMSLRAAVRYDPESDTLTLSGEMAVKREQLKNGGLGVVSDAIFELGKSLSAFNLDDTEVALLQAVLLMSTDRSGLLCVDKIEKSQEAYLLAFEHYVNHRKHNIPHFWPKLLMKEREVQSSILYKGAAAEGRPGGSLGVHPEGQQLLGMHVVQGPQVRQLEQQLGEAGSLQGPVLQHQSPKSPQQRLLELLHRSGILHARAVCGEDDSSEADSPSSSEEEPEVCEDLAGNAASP
E-selectin (Homo sapiens), sequence (P16581 whole entry, looked up): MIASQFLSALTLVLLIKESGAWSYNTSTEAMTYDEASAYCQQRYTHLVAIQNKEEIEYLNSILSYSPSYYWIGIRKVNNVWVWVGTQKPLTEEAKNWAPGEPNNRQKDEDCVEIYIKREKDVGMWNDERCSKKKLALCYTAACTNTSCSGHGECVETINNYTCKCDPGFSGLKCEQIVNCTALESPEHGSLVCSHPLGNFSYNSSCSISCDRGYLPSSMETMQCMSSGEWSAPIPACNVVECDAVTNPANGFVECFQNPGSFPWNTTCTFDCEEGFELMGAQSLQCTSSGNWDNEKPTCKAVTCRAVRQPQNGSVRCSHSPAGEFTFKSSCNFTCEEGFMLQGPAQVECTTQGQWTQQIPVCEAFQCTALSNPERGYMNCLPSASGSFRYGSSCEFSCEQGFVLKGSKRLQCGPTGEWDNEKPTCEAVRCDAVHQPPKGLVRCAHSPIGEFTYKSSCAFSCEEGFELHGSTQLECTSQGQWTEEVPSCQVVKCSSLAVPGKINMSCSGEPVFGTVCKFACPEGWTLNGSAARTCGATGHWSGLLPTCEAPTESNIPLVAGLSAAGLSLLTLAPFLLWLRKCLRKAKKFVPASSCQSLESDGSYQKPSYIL
human Retinoid X Receptor beta (RXRb), RXRB (gene 6257), sequence (P28702 whole entry, looked up): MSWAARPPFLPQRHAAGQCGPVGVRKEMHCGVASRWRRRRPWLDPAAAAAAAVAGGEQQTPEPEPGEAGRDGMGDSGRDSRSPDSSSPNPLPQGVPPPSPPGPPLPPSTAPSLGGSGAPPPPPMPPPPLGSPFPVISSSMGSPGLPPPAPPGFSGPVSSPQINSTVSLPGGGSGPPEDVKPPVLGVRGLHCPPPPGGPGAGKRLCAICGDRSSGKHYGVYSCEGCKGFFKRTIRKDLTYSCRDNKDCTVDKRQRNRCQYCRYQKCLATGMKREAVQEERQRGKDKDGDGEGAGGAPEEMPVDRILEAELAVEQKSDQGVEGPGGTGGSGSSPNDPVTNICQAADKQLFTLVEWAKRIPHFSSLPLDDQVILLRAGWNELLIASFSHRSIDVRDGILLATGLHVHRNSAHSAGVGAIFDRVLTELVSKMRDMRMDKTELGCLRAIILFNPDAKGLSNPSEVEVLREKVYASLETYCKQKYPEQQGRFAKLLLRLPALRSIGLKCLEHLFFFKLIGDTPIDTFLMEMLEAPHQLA
Retinoic acid receptor RXR-alpha (Homo sapiens), sequence (P19793 whole entry, looked up, the tested form may be a part): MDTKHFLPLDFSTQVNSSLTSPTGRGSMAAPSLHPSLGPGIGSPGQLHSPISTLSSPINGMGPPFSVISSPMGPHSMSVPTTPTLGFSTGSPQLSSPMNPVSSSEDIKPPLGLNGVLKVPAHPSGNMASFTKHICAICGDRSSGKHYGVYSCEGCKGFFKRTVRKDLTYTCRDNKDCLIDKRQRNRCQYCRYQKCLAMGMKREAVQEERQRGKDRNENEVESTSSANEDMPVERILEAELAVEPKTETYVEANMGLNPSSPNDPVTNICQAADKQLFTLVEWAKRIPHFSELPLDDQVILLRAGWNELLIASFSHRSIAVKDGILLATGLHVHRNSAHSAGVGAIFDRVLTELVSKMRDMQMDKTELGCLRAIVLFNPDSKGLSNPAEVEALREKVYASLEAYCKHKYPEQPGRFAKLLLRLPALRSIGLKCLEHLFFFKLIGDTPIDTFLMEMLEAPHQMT
human Vitamin D Receptor (VDR), VDR (gene 7421), sequence (P11473 whole entry, looked up, the tested form may be a part): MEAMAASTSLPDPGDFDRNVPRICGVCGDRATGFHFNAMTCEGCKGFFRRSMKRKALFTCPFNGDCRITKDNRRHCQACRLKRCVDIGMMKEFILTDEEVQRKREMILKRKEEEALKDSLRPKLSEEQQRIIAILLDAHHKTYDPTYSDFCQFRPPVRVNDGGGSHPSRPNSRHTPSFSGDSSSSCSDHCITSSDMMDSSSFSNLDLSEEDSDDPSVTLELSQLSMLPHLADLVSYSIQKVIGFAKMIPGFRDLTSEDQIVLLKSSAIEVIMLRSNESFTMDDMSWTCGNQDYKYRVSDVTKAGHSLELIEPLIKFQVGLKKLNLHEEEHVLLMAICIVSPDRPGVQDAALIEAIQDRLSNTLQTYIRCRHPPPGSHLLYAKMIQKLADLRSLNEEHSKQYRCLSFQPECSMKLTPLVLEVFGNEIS

As to `CCCN(CCC)c1c([N+](=O)[O-])cc(C(C)C)cc1[N+](=O)[O-]`, the compound was classed as inactive in assay [1], in [3], in assay [4], in assay [8], in assay [9] and in assay [11]. In addition, the outcome in [12], in assay [14] and in assay [15] was inactive. For the same compound, the AC50 in assay [2] was 17.9 µM (active); in assay [5], 20 µM (active); in assay [6], 28.5 µM (active); in assay [7], 31.2 µM (active); in assay [10], 28.9 µM (active); in [13], 32.8 µM (active).
Consider `CCOP(=S)(OCC)SCSc1ccc(Cl)cc1`, for which the call in [1], in assay [3], in assay [7], in assay [8], in assay [10] and in assay [11] was inactive. For the same compound, the outcome in assay [12], in assay [13], in [14] and in [15] was inactive. The AC50 is 13.5 µM (active) in [2]; 0.212 µM (active) in assay [4]; 8.96 µM (active) in assay [5]; 27.5 µM (active) in assay [6]; 12.6 µM (active) in assay [16].
For the compound `O=c1[nH]c2ccccc2c(=O)o1`, the result in assay [1] was inactive.
Regarding `CCOP(=S)(OCC)SCn1nnc2ccccc2c1=O`, the result in assay [1], in assay [17], in [4], in [5], in assay [7] and in [8] was inactive. In addition, the compound was called inactive in [9], in assay [10], in [11], in assay [12], in assay [13] and in [14]. Also, the result in [15] was inactive. Also, the AC50 in assay [3] was 20 µM (active); in assay [6], 33.7 µM (active).
Take `C=CC(=O)OCC(CC)(COC(=O)C=C)COC(=O)C=C`: the result in assay [1], in assay [2], in assay [9] and in [15] was inactive. Moreover, the AC50 is 2.37 µM (active) in assay [3]; 5.88 µM (active) in [4]; 2.66 µM (active) in [18]; 1.9 µM (active) in assay [5]; 1.38 µM (active) in [6]; 3.18 µM (active) in [7]. For the same compound, the AC50 is 3.68 µM (active) in assay [8]; 2.33 µM (active) in assay [10]; 11.4 µM (active) in assay [11]; 2.98 µM (active) in assay [12]; 2.25 µM (active) in assay [16]; 4.07 µM (active) in assay [13]. Besides, the AC50 in assay [14] is 20 µM (active).
In the case of `Clc1ccc(Oc2ccccc2)cc1`, the outcome in assay [1] and in assay [9] was inactive. Further, the AC50 in assay [2] is 100 µM (active).
Take `Cc1ccc([N+](=O)[O-])cc1C`: the outcome in [1], in assay [2], in assay [3], in [4], in [18] and in [5] was inactive. The result in [6], in [7], in [8], in assay [9], in [10] and in [11] was inactive. The result in assay [12], in assay [13], in assay [14] and in [15] was inactive.
For `COC(N)=O`, the call in [1] and in assay [17] was inactive.
On to `Cc1c([N+](=O)[O-])cc2c(c1[N+](=O)[O-])C(C)(C)CC2(C)C`, for which the AC50 was 8.24 µM (active) in [1], 11.9 µM (active) in assay [6], 2.03 µM (active) in assay [7] and 37.5 µM (active) in assay [12]. Also, the compound was called inactive in [17], in assay [3], in assay [4], in assay [5], in assay [8] and in [9]. The result in assay [10], in assay [11], in assay [13], in assay [14] and in [15] was inactive.
Turning to `FC(F)(F)C(F)(C(F)(F)F)C(F)(F)C(F)(F)CC1CO1` (configuration not stated), the call in [1], in assay [3], in assay [4], in [18], in assay [5] and in [6] was inactive. The outcome in assay [7], in assay [8], in assay [9], in assay [10], in assay [11] and in assay [16] was inactive. The outcome in assay [13], in assay [14] and in assay [15] was inactive. Further, the AC50 in assay [11] was 2.33 µM (active).
Turning to `CC1=C(C(=O)Nc2ccccc2)S(=O)(=O)CCO1`, in assay [1], the outcome was inactive.
`CC1(C)CN=C(NN=C(/C=C/c2ccc(C(F)(F)F)cc2)/C=C/c2ccc(C(F)(F)F)cc2)NC1`: the outcome in assay [1] and in assay [17] was inactive.
Consider `FC(F)(F)c1ccc(Cl)cc1`, for which the outcome in assay [1] was inactive.
Regarding `CC(=O)c1ccc(-c2ccccc2)cc1`, the compound was classed as inactive in [1], in assay [2] and in [9].
